23 compounds from PubChem BioAssay (EPA / NIEHS) can be followed below.

Inconclusive results are not listed. Calls of active or inactive are those of the source. How the source made its calls: active means hit-call score of the fitted dose curve at least 0.9, where 1 is the maximum; inconclusive means response in the unintended direction; inactive means score below 0.9.

human Phosphodiesterase 10 (PDE10), PDE10A (gene 10846), sequence (Q9Y233 whole entry, looked up): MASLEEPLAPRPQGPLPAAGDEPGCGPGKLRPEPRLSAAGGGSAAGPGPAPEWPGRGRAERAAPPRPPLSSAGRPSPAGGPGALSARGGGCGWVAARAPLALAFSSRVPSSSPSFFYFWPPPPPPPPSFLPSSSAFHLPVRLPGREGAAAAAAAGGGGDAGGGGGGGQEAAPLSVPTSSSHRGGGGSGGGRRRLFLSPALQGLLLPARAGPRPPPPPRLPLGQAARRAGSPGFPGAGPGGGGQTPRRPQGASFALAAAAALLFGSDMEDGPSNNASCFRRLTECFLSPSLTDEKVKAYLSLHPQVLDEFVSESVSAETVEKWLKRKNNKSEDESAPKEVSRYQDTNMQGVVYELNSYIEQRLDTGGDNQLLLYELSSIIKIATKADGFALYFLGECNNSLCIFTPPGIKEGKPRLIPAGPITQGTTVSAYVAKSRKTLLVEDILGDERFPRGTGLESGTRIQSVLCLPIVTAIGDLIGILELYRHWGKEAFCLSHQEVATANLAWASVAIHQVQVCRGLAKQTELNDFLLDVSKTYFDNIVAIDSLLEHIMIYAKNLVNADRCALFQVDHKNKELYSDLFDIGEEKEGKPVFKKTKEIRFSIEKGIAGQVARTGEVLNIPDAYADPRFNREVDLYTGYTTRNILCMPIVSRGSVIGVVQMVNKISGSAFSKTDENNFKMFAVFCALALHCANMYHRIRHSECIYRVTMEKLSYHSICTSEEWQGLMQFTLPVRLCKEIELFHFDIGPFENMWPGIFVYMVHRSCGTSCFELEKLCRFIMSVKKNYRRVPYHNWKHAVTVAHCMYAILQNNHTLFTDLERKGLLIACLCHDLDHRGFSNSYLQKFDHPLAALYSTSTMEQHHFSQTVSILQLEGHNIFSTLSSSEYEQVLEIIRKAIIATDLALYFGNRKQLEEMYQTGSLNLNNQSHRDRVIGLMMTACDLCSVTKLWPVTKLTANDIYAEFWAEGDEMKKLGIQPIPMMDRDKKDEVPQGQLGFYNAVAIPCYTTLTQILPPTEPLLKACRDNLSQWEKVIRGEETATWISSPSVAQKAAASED
human Ephrin type-A Receptor 1 (EphA1), EPHA1 (gene 2041), sequence (P21709 whole entry, looked up): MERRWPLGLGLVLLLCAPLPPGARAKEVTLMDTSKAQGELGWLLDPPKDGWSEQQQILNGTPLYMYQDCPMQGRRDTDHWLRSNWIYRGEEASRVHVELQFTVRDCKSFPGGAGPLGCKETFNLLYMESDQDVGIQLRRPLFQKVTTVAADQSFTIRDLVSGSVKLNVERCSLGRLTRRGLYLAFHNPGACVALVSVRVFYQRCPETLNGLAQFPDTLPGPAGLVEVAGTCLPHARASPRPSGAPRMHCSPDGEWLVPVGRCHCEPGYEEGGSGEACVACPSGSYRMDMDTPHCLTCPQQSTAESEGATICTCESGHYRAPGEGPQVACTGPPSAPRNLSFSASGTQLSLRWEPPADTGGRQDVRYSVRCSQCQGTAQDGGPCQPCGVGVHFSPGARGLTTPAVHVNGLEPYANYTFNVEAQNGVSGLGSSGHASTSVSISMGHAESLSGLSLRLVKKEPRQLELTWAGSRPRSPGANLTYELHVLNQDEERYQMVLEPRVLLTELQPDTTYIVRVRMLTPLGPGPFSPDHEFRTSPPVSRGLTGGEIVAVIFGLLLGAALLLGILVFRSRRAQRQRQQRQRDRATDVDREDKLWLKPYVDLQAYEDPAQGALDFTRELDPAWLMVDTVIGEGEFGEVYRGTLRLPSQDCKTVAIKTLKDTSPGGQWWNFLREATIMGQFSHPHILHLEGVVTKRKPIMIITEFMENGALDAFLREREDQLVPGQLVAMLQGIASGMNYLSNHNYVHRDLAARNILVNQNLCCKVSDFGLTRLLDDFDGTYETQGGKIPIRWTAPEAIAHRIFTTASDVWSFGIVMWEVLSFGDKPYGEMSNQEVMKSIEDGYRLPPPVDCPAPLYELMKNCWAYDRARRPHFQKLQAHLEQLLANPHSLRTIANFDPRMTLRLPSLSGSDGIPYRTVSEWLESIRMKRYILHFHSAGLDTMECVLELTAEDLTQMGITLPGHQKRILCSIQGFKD
human Vascular Endothelial Growth Factor Receptor 1 (VEGFR1), FLT1 (gene 2321), sequence (P17948 whole entry, looked up): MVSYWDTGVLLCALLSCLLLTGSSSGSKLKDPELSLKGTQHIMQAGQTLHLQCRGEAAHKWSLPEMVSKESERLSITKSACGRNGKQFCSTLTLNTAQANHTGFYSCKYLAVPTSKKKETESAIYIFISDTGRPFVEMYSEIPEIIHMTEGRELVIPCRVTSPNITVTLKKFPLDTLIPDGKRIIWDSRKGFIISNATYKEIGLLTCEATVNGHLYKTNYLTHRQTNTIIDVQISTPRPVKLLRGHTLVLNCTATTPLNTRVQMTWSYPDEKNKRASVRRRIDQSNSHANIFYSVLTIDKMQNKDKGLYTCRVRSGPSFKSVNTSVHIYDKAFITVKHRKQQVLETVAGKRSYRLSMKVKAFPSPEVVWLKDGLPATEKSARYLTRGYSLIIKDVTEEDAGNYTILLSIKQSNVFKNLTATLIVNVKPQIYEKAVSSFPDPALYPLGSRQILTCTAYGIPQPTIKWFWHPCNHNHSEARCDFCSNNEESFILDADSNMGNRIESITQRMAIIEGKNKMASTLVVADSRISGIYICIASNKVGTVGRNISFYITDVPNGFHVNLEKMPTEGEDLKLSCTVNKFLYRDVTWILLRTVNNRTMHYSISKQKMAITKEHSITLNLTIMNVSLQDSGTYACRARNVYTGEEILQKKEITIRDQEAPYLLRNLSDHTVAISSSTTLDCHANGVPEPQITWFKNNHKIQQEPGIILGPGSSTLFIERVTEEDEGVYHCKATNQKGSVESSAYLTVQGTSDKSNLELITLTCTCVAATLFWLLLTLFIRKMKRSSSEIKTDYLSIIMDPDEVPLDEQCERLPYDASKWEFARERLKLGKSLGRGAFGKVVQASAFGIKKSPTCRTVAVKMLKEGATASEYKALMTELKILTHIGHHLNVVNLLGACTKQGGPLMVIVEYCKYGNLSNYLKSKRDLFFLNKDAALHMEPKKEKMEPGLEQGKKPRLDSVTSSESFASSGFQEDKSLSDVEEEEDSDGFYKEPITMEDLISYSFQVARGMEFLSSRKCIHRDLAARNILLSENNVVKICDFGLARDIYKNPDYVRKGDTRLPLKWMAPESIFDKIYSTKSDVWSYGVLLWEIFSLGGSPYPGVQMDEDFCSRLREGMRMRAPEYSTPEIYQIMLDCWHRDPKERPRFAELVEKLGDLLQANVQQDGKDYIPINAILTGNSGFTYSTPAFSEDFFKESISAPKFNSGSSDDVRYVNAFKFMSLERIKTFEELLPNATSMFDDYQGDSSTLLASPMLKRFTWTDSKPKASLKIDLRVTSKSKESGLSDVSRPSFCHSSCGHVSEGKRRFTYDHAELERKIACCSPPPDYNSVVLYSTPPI
human Caspase 5 (CASP5), CASP5 (gene 838), sequence (P51878 whole entry, looked up): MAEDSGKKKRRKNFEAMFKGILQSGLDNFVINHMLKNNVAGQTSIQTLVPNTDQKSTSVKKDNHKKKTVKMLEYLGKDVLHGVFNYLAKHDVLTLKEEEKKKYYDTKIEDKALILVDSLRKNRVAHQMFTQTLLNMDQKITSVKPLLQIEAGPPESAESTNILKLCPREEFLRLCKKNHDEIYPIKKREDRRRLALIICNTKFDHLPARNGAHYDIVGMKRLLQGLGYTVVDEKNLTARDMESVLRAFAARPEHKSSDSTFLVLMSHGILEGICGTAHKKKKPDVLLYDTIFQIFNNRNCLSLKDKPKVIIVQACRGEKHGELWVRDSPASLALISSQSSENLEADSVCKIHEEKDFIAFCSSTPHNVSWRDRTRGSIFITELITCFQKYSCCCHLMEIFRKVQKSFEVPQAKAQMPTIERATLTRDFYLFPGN

The target in the first assay is Cytochrome P450 2C19 (Homo sapiens) (UniProt P33261). Briefly: NVS_ADME_hCYP2C19: NovaScreen (NVS) CYP450-related Enzyme Activity (ADME) Assay for human CYP2C19 (AID 2283113).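 Further: potency for inhibition seen as loss of fluorescent signal.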 The gist of the method: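 Cell-free recombinant human CYP2C19 from insect cells, fluorescent substrate; activity read by fluorescence intensity 1 h after dosing. Primary screen in duplicate at 10 uM; actives retested in concentration series. Signal loss versus acetonitrile negative control.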
As to `O=C1c2c(O)ccc(Nc3ccc(CCO)cc3)c2C(=O)c2c([N+](=O)[O-])ccc(O)c21`, the AC50 is 4.49 µM (active).
Still for that read-out and setting: in the case of `C[C@]12CC[C@H]3C(=CCc4cc(O)ccc43)[C@@H]1CCC2=O` it was 1.95 µM (active).
As to `CCCCCCCCn1sc(Cl)c(Cl)c1=O`, the AC50 was 8.26 µM (active).
On the same count and under the same terms, as for `c1ccc(C[P+](c2ccccc2)(c2ccccc2)c2ccccc2)cc1`, the figure is 1.87 µM (active).

A further assay has as its target human Caspase 5 (CASP5), CASP5 (gene 838) (UniProt P51878). The assay can be described thus: NVS_ENZ_hCASP5: NovaScreen (NVS) Enzymatic Assay for human Caspase 5 (CASP5) (AID 2283137). The gist of the method: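 Recombinant E. coli-expressed human caspase 5 in a cell-free enzyme assay; fluorescence intensity read 2 hours after chemical dosing. Single-concentration duplicate screen at 25 uM, then concentration-response up to 50 uM for hits; DMSO negative control.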
Consider `CC1=CC2C3C=CC(C3)C2C1C` (stereo unspecified), for which the concentration at half-maximal activity (AC50) is 13.1 µM (active).
On the same count and under the same terms, in the case of `O=C1c2c(O)ccc(Nc3ccc(CCO)cc3)c2C(=O)c2c([N+](=O)[O-])ccc(O)c21` it was 0.148 µM (active); in that of `O=C1C=CC(=O)N1c1ccc(Cc2ccc(N3C(=O)C=CC3=O)cc2)cc1`, 4.26 µM (active).

The next assay concerns the target human Ephrin type-A Receptor 1 (EphA1), EPHA1 (gene 2041) (UniProt P21709). The assay can be described thus: NVS_ENZ_hEphA1: NovaScreen (NVS) Enzymatic Assay for human Ephrin type-A Receptor 1 (EphA1) (AID 2283158).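 Further: activity is signal loss versus DMSO meaning EphA1 kinase inhibition.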 The method in brief:
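Cell-free kinase activity with recombinant protein, 1 hour after dosing; product separated by electrophoretic mobility shift, fluorescence read. Primary screen at 25 uM in duplicate; hits run as concentration-response up to 50 uM, relative to DMSO.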
`O=C(c1ccccc1)c1ccc(O)cc1O`: the result was inactive.
Same read-out and setting: as for `CC1=CCC2C(=O)OC(=O)C2C1` (stereo unspecified), the entry is “inactive”; as for `Brc1nc2ccccc2s1`, “inactive”; as for `C=CCOC(=O)CC(C)C`, “inactive”.
Consider `Cc1cc(=O)[nH]c(C(C)C)n1`, for which the AC50 is 9.31 µM (active).
In the case of `Cc1cc(O)c(C(C)(C)C)cc1C(C)(C)C`, the call was inactive.
For the compound `O=C1C=CC(=O)N1c1ccc(Cc2ccc(N3C(=O)C=CC3=O)cc2)cc1`, the compound was called inactive.

The target of the next assay is human Matrix Metalloproteinase-9 (MMP9), MMP9 (gene 4318) (UniProt P14780). The assay can be described thus: NVS_ENZ_hMMP9: NovaScreen (NVS) Enzymatic Assay for human Matrix Metalloproteinase-9 (MMP9) (AID 2283190).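 Further: cell-free recombinant MMP9 protease activity read by fluorescent substrate signal; active means inhibition seen as loss of fluorescence signal versus DMSO.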 The method in brief: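 Cell-free recombinant MMP9 enzyme activity measured by fluorescence intensity 1 h after dosing. Primary screen in duplicate at 25 uM, actives followed in concentration series; loss of signal relative to DMSO.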
human Matrix Metalloproteinase-9 (MMP9), MMP9 (gene 4318), sequence (P14780 whole entry, looked up): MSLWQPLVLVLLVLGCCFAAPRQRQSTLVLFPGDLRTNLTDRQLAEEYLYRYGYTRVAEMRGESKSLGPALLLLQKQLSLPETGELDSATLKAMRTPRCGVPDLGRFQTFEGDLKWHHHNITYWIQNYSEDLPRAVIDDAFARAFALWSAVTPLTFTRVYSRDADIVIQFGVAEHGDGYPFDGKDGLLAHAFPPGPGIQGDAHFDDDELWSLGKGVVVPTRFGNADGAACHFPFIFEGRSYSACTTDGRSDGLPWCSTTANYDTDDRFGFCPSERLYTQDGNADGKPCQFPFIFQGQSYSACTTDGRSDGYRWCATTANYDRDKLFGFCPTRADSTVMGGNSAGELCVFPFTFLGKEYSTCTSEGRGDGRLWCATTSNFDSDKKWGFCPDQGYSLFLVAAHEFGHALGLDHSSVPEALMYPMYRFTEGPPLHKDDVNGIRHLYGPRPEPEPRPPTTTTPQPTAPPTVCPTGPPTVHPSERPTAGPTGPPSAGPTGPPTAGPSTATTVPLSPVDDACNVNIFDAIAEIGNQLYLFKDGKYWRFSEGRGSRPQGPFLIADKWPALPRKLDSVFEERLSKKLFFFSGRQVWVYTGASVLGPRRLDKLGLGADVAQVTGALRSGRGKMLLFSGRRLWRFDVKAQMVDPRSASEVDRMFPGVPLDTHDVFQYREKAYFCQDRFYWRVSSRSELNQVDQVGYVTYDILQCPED
`O=C(c1ccccc1)c1ccc(O)cc1O`: the AC50 was 13.7 µM (active).
Same read-out and setting: in the case of `Cc1ccc(O)c(-n2nc3ccccc3n2)c1` it was 9.4 µM (active); in that of `CCCCCCCCCCCCCC[P+](CCCC)(CCCC)CCCC`, 2.12 µM (active).
Still for that read-out and setting: as for `CC(C)CCCC(C)CCO` (stereo unspecified), the figure is 6.27 µM (active).
With `CC(=O)CCC(C)C`, the call was inactive.
On to `O=C1C=CC(=O)N1c1ccc(Cc2ccc(N3C(=O)C=CC3=O)cc2)cc1`, for which the AC50 was 2.59 µM (active).
Consider `CCC(C)CO` (stereo unspecified), for which the concentration at half-maximal activity (AC50) was 6.58 µM (active).

Another assay concerns the target human Phosphodiesterase 10 (PDE10), PDE10A (gene 10846) (UniProt Q9Y233). Briefly: NVS_ENZ_hPDE10: NovaScreen (NVS) Enzymatic Assay for human Phosphodiesterase 10 (PDE10) (AID 2283195). The method in brief:
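PDE10A, cell-free; 1 h incubation; fluorescence intensity + electrophoretic mobility shift separating substrate/product; DMSO = baseline; 25 uM duplicate primary, CRC up to 50 uM.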
`Nc1cc([N+](=O)[O-])cc(Cl)c1O`: the result was inactive.
Still for that read-out and setting: in the case of `CCN(CC)c1ccc2c(c1)Oc1cc(N(CC)CC)ccc1C21OC(=O)c2ccccc21` it was “inactive”; in that of `C#CC(O)CCC` (stereo unspecified), “inactive”.
As for `Brc1ccccn1`, the outcome was inactive.
Same read-out and setting: as for `O=C(Cl)c1ccc(Cl)cc1Cl`, the entry is “inactive”; as for `Nc1cccnc1N`, “inactive”.
On the same count and under the same terms, in the case of `O=C1C=CC(=O)N1c1ccc(Cc2ccc(N3C(=O)C=CC3=O)cc2)cc1` it was “inactive”.

A further assay deals with human Vascular Endothelial Growth Factor Receptor 1 (VEGFR1), FLT1 (gene 2321) (UniProt P17948). The assay can be described thus: NVS_ENZ_hVEGFR1: NovaScreen (NVS) Enzymatic Assay for human Vascular Endothelial Growth Factor Receptor 1 (VEGFR1) (AID 2283226). The method in brief:
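Cell-free assay of recombinant human VEGFR1 kinase with substrate, measured 1 h after dosing; fluorescence with electrophoretic mobility-shift separation of substrate and product, referenced to DMSO; primary screen at 25 uM in duplicate, actives then run in concentration series.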
As to `O=C1c2c(O)ccc(Nc3ccc(CCO)cc3)c2C(=O)c2c([N+](=O)[O-])ccc(O)c21`, the half-maximal activity concentration (AC50) is 0.885 µM (active).
Same read-out and setting: in the case of `CCCCCCCCCCCCCC[P+](CCCC)(CCCC)CCCC` it was 10 µM (active).
Turning to `C=CCOC(=O)CC(C)C`, the compound was called inactive.

The term AC50 denotes the concentration at which the activity in the assay is half-maximal.
